{"source": "PubChem BioAssay (NCATS)", "key": {"[1]": {"biological_target": "Glucocorticoid receptor (Homo sapiens) (UniProt P04150)", "sequence (P04150 whole entry, looked up)": "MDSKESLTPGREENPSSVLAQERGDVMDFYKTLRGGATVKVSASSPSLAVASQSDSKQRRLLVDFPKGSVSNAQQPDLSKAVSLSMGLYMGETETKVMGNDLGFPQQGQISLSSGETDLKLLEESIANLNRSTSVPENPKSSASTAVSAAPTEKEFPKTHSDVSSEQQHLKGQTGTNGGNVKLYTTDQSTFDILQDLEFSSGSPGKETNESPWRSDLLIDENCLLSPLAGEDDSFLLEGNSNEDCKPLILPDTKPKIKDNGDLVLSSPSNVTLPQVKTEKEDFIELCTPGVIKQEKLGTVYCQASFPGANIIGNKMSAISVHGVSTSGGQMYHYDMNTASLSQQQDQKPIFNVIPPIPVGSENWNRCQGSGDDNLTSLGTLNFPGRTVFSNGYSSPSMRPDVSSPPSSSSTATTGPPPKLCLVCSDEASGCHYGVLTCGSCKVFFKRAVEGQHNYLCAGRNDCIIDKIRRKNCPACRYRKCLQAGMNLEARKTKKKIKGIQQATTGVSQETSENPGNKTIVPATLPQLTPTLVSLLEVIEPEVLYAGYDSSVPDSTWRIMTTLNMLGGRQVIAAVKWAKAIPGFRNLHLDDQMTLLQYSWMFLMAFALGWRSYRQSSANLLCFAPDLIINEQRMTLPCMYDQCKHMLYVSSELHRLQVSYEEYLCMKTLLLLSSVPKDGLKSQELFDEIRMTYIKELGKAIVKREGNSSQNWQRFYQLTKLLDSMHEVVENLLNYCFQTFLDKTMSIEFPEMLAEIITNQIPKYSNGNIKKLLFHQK", "experiment": "qHTS assay for small molecule agonists of glucocorticoid receptor signaling (AID 588532; active = well fitted curve in the direction sought with a large enough effect in the signal ratio, with a control signal flat; the % refers to the signal ratio;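 note: 100% = dexamethasone at 0.1 µM and 0% = DMSO only wells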)", "conditions": "HeLa MMTV-bla, beta-lactamase ratio, agonist, 18 h; activation: stronger effect = higher value, percent of dexamethasone control, DMSO zero", "in_short": "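Cells were plated and rested 3-5 h at 37 C, compounds were added in titration and incubated 18 h, then CCF4 substrate was loaded for 2 h at RT before reading blue/green fluorescence. EC50 came from Hill-equation fitting.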"}, "[2]": {"biological_target": "Glucocorticoid receptor (Homo sapiens) (UniProt P04150)", "experiment": "qHTS assay for small molecule antagonists of glucocorticoid receptor signaling (AID 588533; active = well fitted inhibition curve with a large enough effect in the signal ratio, with a control signal flat, not every such curve was filed as active; the % refers to the signal ratio; note: % is set by controls: 0 for no effect and ±100 for the full control effect)", "in_short": "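Antagonist-mode qHTS: compound titrations added to GRE-bla HeLa cells, then dexamethasone 2 nM final; 18 h, 37 C. CCF4 FRET fluorescence normalized to dexamethasone and DMSO; IC50 from Hill fit.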"}, "[3]": {"experiment": "qHTS assay for small molecule antagonists of peroxisome proliferator-activated receptor delta signaling (AID 588535; active = well fitted inhibition curve with a large enough effect in the signal ratio, with a control signal flat, not every such curve was filed as active; the % refers to the signal ratio)", "conditions": "HEK293T PPARd-UAS-bla, beta-lactamase FRET ratio, 18 h; 460 nm channel", "in_short": "(§1)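 Fluorescence from CCF4-loaded GeneBLAzer PPAR-delta-UAS-bla HEK293T cells (2 hrs RT loading) quantified reporter inhibition after an 18 hr, 37 C compound exposure across a titration.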"}, "[4]": {"biological_target": "Peroxisome proliferator-activated receptor delta (Homo sapiens) (UniProt Q03181)", "sequence (Q03181 whole entry, looked up)": "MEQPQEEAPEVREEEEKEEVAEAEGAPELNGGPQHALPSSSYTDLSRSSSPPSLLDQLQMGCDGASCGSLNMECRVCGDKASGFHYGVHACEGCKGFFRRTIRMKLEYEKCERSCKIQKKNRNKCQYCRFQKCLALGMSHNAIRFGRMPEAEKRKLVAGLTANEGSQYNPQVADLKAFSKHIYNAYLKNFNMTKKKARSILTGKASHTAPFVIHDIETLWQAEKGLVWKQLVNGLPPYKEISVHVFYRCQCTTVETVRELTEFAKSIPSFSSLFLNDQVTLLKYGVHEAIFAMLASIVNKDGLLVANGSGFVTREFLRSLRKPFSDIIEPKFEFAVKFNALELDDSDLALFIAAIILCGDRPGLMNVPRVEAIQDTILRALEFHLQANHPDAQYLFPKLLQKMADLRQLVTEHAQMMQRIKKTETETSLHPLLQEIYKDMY", "experiment": "qHTS assay for small molecule antagonists of peroxisome proliferator-activated receptor delta signaling (AID 588535)", "in_short": "as §1"}, "[5]": {"biological_target": "Peroxisome proliferator-activated receptor gamma (Homo sapiens) (UniProt P37231)", "sequence (P37231 whole entry, looked up)": "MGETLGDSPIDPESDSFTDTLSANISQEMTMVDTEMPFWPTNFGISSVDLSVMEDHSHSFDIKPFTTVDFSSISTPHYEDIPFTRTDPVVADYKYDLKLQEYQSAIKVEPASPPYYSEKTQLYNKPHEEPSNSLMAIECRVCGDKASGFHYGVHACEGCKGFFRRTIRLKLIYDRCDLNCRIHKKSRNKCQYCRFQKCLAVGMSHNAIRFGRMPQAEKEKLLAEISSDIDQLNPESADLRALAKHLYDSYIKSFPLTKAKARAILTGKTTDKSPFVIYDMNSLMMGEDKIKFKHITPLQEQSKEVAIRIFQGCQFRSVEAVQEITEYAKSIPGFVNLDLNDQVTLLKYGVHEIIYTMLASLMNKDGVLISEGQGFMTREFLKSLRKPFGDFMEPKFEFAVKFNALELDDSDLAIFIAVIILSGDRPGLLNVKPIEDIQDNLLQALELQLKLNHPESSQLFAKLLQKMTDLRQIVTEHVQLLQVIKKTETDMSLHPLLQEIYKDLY", "experiment": "qHTS assay for small molecule agonists of peroxisome proliferator-activated receptor gamma signaling (AID 588536; active = well fitted curve in the direction sought with a large enough effect in the signal ratio, with a control signal flat, not every such curve was filed as active; the % refers to the signal ratio)", "in_short": "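Compound treatment: 16 h, 37 C, HEK293 GeneBLAzer cells. Detection: CCF4, 2 h RT. Values: Hill-fit EC50, efficacy as % of 2 uM rosiglitazone.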"}, "[6]": {"biological_target": "Vitamin D3 receptor (Homo sapiens) (UniProt P11473)", "sequence (P11473 whole entry, looked up)": "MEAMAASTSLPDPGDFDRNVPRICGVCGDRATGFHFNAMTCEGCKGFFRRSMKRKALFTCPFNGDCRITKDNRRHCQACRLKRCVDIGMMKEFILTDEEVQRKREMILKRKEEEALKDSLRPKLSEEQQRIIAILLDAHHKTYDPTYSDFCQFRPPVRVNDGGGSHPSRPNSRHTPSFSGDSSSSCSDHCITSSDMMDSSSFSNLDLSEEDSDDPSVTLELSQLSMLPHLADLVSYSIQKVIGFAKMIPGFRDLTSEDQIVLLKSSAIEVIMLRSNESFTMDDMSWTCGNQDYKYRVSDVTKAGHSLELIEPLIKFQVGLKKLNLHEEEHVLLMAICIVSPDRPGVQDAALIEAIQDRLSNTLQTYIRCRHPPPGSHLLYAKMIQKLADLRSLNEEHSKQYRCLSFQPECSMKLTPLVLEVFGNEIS", "experiment": "qHTS assay for small molecule antagonists of vitamin D receptor signaling (AID 588541; calls by dose curve)", "in_short": "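VDR-UAS-bla HEK293T cells in 2% charcoal-stripped FBS were stimulated with 1-alpha,25-dihydroxyvitamin D3 (3 nM final) plus compound for 16 h at 37 C. The beta-lactamase CCF4 readout was normalized to 50 nM agonist and DMSO, and Hill fits gave IC50.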"}, "[7]": {"biological_target": "Vitamin D3 receptor (Homo sapiens) (UniProt P11473)", "experiment": "qHTS assay for small molecule agonists of vitamin D receptor signaling (AID 588543; calls by dose curve)", "in_short": "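Reporter cells (HEK293T, VDR-UAS-bla) were seeded in medium with 2% charcoal-stripped serum and incubated 5 h, then compounds in concentration series were added for 16 h at 37 °C. Stimulation was scaled between DMSO basal and 50 nM 1α,25-dihydroxyvitamin D3.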"}, "[8]": {"biological_target": "Thyroid hormone receptor beta (Homo sapiens) (UniProt P10828)", "sequence (P10828 whole entry, looked up)": "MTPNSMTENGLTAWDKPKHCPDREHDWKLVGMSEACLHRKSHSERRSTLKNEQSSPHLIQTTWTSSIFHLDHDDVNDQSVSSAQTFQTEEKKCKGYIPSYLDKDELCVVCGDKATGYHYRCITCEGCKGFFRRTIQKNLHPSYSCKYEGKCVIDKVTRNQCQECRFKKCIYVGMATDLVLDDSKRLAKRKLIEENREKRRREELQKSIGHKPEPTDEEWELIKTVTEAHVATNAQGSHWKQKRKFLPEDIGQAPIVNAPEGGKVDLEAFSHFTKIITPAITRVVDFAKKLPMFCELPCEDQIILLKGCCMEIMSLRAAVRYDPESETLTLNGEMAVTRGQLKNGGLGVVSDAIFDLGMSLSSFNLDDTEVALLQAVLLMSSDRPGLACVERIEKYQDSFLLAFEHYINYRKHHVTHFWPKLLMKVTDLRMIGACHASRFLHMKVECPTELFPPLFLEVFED", "experiment": "qHTS assay for small molecule agonists of thyroid hormone receptor beta signaling (AID 588545; calls by dose curve)", "in_short": "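HEK 293 TR-UAS-bla; agonist mode; 18 hrs, 37 C; CCF4, ex 405/em 460 and 530 nm; norm. T3 10 nM = 100%, DMSO = 0%; Hill fit → EC50, efficacy.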"}, "[9]": {"experiment": "qHTS assay for small molecule antagonists of retinoid X receptor alpha signaling (AID 588546; active = well fitted inhibition curve with a large enough effect in the signal ratio, with a control signal flat, not every such curve was filed as active; the % refers to the signal ratio)", "conditions": "HEK293T RXRa-UAS-bla, beta-lactamase ratio, antagonist mode; measured here: W530 green channel, cytotoxicity proxy", "in_short": "(§2)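 Beta-lactamase reporter inhibition, read as CCF4 fluorescence ratio (ex 405, em 460/530 nm) after 2 h at RT. HEK293T UAS-bla cells, 2500/well, were stimulated with 9-cis-RA at 500 or 100 nM final alongside test compound for 18 h at 37 C.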"}, "[10]": {"biological_target": "Retinoic acid receptor RXR-alpha (Homo sapiens) (UniProt P19793)", "sequence (P19793 whole entry, looked up)": "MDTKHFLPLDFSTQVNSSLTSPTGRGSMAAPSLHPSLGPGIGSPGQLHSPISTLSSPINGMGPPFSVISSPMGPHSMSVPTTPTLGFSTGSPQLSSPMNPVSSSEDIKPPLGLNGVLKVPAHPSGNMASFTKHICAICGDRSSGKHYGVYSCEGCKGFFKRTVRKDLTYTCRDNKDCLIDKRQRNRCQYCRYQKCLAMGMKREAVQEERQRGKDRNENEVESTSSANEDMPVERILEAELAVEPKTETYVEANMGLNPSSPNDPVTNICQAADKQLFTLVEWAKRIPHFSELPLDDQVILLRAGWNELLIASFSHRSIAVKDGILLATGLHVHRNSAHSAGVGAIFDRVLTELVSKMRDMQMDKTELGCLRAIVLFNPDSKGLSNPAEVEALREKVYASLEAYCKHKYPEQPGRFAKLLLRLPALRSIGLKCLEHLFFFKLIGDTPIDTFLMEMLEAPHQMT", "experiment": "qHTS assay for small molecule antagonists of retinoid X receptor alpha signaling (AID 588546)", "conditions": "HEK293T RXRa-UAS-bla, beta-lactamase ratio, antagonist mode", "in_short": "as §2"}, "[11]": {"biological_target": "Thyroid hormone receptor beta (Homo sapiens) (UniProt P10828)", "experiment": "qHTS assay for small molecule antagonists of thyroid hormone receptor beta signaling (AID 588547; active = well fitted inhibition curve with a large enough effect in the signal ratio, with a control signal flat, not every such curve was filed as active; the % refers to the signal ratio)", "conditions": "TR-UAS-bla HEK293, beta-lactamase ratio, antagonist mode, 18 h", "in_short": "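TR-UAS-bla GripTite HEK293 cells in 2% charcoal/dextran FBS medium; compounds 0.59 nM to 92 uM with T3 at 0.4nM final, 18 h at 37 C. Beta-lactamase read by CCF4 fluorescence (460/530 nm); Hill fits gave IC50 and efficacy.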"}, "[12]": {"experiment": "qHTS assay for small molecule activators of the p53 signaling pathway (AID 651743; active = well fitted activation curve with a large enough effect in the signal ratio, not every such curve was filed as active; the % refers to the signal ratio)", "conditions": "HCT-116 p53RE-bla, beta-lactamase FRET ratio, 16 h; activation: stronger effect = higher value", "in_short": "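Following 16 hours of compound exposure at 37 C, HCT-116 cells bearing the p53RE-bla reporter were loaded with LiveBLAzer B/G FRET substrate for 2 hours at room temperature and fluorescence intensity was recorded.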"}, "[13]": {"experiment": "qHTS assay for small molecule activators of the nuclear factor-kappa B (NF-kB) signaling pathway (AID 651749; active = well fitted activation curve with a large enough effect in the signal ratio; the % refers to the signal ratio)", "conditions": "NF-kB-bla ME-180 cells, beta-lactamase FRET ratio, 16 h; activation: stronger effect = higher value", "in_short": "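In this qHTS format, compounds acting as activators increase NF-kB-driven beta-lactamase in ME-180 cells, measured as disrupted FRET after 16 hr exposure at 37C and 5% CO2.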"}, "[14]": {"experiment": "qHTS assay for environmental chemicals that activate the Aryl hydrocarbon Receptor (AhR) signaling pathway (AID 651777)", "conditions": "1A2-DRE human hepatoma cells, luciferase, 24 h; activation: stronger effect = higher value", "in_short": "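Human hepatoma 1A2-DRE cells, stably carrying a dioxin response element and CYP1A2 promoter driving luciferase, were exposed to compounds for 24 hr at 37 C and 5% CO2. Luciferase signal was then read after 30 min One-Glo at room temperature.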"}, "[15]": {"biological_target": "Peroxisome proliferator-activated receptor alpha (Homo sapiens) (UniProt Q07869)", "sequence (Q07869 whole entry, looked up, the tested form may be a part)": "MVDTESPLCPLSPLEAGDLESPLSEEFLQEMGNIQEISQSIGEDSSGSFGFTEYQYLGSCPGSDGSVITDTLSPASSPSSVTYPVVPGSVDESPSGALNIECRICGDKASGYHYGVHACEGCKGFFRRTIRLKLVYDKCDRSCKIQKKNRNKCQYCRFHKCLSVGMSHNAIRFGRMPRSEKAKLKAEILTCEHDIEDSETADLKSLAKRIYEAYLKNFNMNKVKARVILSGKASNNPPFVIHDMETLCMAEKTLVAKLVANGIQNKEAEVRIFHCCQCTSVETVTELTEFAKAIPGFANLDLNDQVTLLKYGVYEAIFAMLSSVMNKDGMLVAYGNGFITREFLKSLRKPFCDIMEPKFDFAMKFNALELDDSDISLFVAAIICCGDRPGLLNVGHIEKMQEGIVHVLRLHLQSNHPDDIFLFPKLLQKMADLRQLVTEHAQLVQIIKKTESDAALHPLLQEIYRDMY", "experiment": "qHTS assay for small molecule agonists of the peroxisome proliferator-activated receptor alpha (PPARalpha) signaling pathway (AID 651778)", "conditions": "PathHunter PPARalpha complementation, chemiluminescence, 6 h; max response: stronger effect = higher value", "in_short": "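Enzyme-fragment complementation assay in which ligand-bound PPARalpha translocates and forms an active enzyme that generates chemiluminescence. Cells were plated overnight, exposed to compound for 6 hr at 37 C, and then given detection reagent for 60 min at room temperature.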"}, "[16]": {"experiment": "qHTS assay for small molecule agonists of the antioxidant response element (ARE) signaling pathway measured by Nrf2-dependant transcriptional activity (AID 720636; active = well fitted curve in the direction sought with a large enough effect in the repeat runs; an effect the other way counts as inactive or inconclusive)", "in_short": "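ARE-luc HepG2 cells carrying an Nrf2-responsive luciferase reporter were plated in medium with 1% dialyzed FBS, left 6 hr at 37 C to attach, then exposed to compound for 16 hr. Luciferase luminescence was read after ONE-Glo addition.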"}, "[17]": {"experiment": "qHTS assay for small molecule agonists of the antioxidant response element (ARE) signaling pathway measured by Nrf2-dependant transcriptional activity - cell viability counter screen (AID 720653; active = well fitted curve in the direction sought with a large enough effect in the repeat runs; an effect the other way counts as inactive or inconclusive)", "conditions": "ARE-bla HepG2 viability, CellTiter-Glo ATP luminescence, 16 h; max response: stronger effect = lower value", "in_short": "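ARE-bla HepG2 cells treated with compounds for 16 h at 37C; this counter screen measures viability as intracellular ATP by CellTiter-Glo luminescence after 30 min at room temperature.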"}, "[18]": {"experiment": "qHTS assay for cell viability of HEK293 cells (AID 743288)", "conditions": "ATP luminescence (CellTiter-Glo), 18 h; max response: stronger effect = lower value", "in_short": "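Viable-cell counts were inferred from luciferase-based ATP content in HEK293 cells seeded at 2,000/well, pre-incubated ≥5 h, then dosed with DMSO-solubilised compounds for 18 h at 37 C.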"}, "[19]": {"experiment": "qHTS assay for cell viability of the p53RE-bla HCT-116 cell line (AID 743292)", "in_short": "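CellSensor p53RE-bla HCT-116 cells, 4,000/well, preincubated 5 h at 37 C, then exposed to compounds in DMSO for 16 h at 37 C. Viability read as CellTiter-Glo luminescence (intracellular ATP) after 30 min at room temperature.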"}, "[20]": {"biological_target": "Nuclear receptor subfamily 1 group I member 2 (Rattus norvegicus) (UniProt Q9R1A7)", "sequence (Q9R1A7 whole entry, looked up)": "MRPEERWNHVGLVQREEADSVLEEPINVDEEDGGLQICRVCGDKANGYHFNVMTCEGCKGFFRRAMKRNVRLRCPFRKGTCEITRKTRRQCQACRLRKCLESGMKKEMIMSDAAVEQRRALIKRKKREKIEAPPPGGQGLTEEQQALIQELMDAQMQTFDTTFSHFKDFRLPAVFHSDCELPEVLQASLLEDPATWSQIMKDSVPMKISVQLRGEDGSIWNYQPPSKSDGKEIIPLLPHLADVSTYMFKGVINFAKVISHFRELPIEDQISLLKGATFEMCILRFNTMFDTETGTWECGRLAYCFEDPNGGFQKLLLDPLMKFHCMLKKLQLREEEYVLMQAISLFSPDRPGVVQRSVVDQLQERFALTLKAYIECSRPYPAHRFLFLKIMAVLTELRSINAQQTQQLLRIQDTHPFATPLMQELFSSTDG", "experiment": "qHTS assay for small molecule activators of the rat pregnane X receptor (rPXR) signaling pathway (AID 651751; call rule not given here)", "conditions": "rPXR reporter cells, luciferase (One-Glo), 24 h"}, "[21]": {"experiment": "qHTS assay for small molecule activators of the human pregnane X receptor (PXR) signaling pathway (AID 720659; call rule not given here)"}, "[22]": {"biological_target": "Peroxisome proliferator-activated receptor delta (Homo sapiens) (UniProt Q03181)", "experiment": "qHTS assay for small molecule agonists of peroxisome proliferator-activated receptor delta signaling (AID 588534; calls by dose curve)", "in_short": "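Agonist-mode qHTS; reporter cells, 5 hrs 37 C pre-incubation; compound titration, 18 hrs 37 C; CCF4 dye, 2 hrs RT; fluorescence read. EC50/efficacy via Hill fit.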"}, "[23]": {"biological_target": "Peroxisome proliferator-activated receptor gamma (Homo sapiens) (UniProt P37231)", "experiment": "qHTS assay for small molecule antagonists of peroxisome proliferator-activated receptor gamma signaling (AID 588537; active = well fitted inhibition curve with a large enough effect in the signal ratio, with a control signal flat, not every such curve was filed as active; the % refers to the signal ratio)", "in_short": "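Fluorescence at 460 and 530 nm (405 nm excitation) reported beta-lactamase cleavage of CCF4 after 2 h room-temperature loading. HEK293 reporter cells in 1% charcoal/dextran-treated FBS had received compound and rosiglitazone for 16 h.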"}, "[24]": {"experiment": "qHTS assay for small molecule agonists of retinoid X receptor alpha signaling (AID 588544; calls by dose curve)", "conditions": "HEK293T RXRa-UAS-bla, beta-lactamase reporter, 18 h; 530 nm emission"}, "[25]": {"biological_target": "Retinoic acid receptor RXR-alpha (Homo sapiens) (UniProt P19793)", "experiment": "qHTS assay for small molecule agonists of retinoid X receptor alpha signaling (AID 588544)"}, "[26]": {"experiment": "qHTS assay for small molecule agonists of the antioxidant response element (ARE) signaling pathway (AID 651741; active = well fitted activation curve with a large enough effect in the signal ratio; the % refers to the signal ratio)", "in_short": "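Stably integrated ARE-beta-lactamase reporter HepG2 cells; 16 h compound incubation, 37 C; LiveBLAzer FRET substrate 2 h at room temperature; fluorescence intensity.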"}}, "note": "Inconclusive results are not listed. Active and inactive are the calls of the source. Unless noted, calls come from the whole dose curve; as a rule, active = well fitted curve in the direction sought with a large enough effect; inconclusive = small, poorly fitted or top-dose-only effect, or another doubt; inactive = no such curve, though single readings can be large; an effect the other way counts as inactive or inconclusive. Throughout, for activity change % (negative = inhibition): series mostly up to about 77 µM; % is set by controls: 0 for no effect and ±100 for the full control effect.", "data": [{"smiles": "O=P(O)(O)CN(CP(=O)(O)O)CP(=O)(O)O", "values": [{"measurement": "activation", "setting": "[1]", "value": "4.25% (inactive)"}, {"measurement": "Potency", "setting": "[2]", "value": "inactive"}, {"measurement": "max response", "setting": "[3]", "value": 1.59, "unit": "%"}, {"measurement": "Potency", "setting": "[4]", "value": "inactive"}, {"measurement": "Potency", "setting": "[5]", "value": "inactive"}, {"measurement": "Potency", "setting": "[6]", "value": "inactive"}, {"measurement": "outcome", "setting": "[7]", "value": "inactive"}, {"measurement": "Potency", "setting": "[8]", "value": "inactive"}, {"measurement": "max response", "setting": "[9]", "value": -13.3, "unit": "%"}, {"measurement": "max response", "setting": "[10]", "value": "-32% (inactive)"}, {"measurement": "activity change % (negative = inhibition)", "setting": "[11]", "value": "-9.36% (inactive)"}, {"measurement": "activation", "setting": "[12]", "value": "-5.96% (inactive)"}, {"measurement": "activation", "setting": "[13]", "value": "0.3% (inactive)"}, {"measurement": "activation", "setting": "[14]", "value": "0.682% (inactive)"}, {"measurement": "max response", "setting": "[15]", "value": "4.68% (inactive)"}, {"measurement": "Potency", "setting": "[16]", "value": "inactive"}, {"measurement": "max response", "setting": "[17]", "value": "-0.727% (inactive)"}, {"measurement": "max response", "setting": "[18]", "value": "-8.91% (inactive)"}, {"measurement": "Potency", "setting": "[19]", "value": "inactive"}, {"measurement": "max response", "setting": "[20]", "value": "-1.66% (inactive)"}, {"measurement": "outcome", "setting": "[21]", "value": "inactive"}]}, {"smiles": "CNC(=O)O/N=C(\\C)SC", "values": [{"measurement": "activation", "setting": "[1]", "value": "-2.31% (inactive)"}, {"measurement": "Potency", "setting": "[2]", "value": "inactive"}, {"measurement": "outcome", "setting": "[22]", "value": "inactive"}, {"measurement": "max response", "setting": "[3]", "value": 24.5, "unit": "%"}, {"measurement": "Potency", "setting": "[4]", "value": "inactive"}, {"measurement": "Potency", "setting": "[23]", "value": "inactive"}, {"measurement": "Potency", "setting": "[6]", "value": "inactive"}, {"measurement": "outcome", "setting": "[7]", "value": "inactive"}, {"measurement": "max response", "setting": "[24]", "value": -25.7, "unit": "%"}, {"measurement": "Potency", "setting": "[25]", "value": "inactive"}, {"measurement": "Potency", "setting": "[8]", "value": "inactive"}, {"measurement": "max response", "setting": "[9]", "value": -3.33, "unit": "%"}, {"measurement": "max response", "setting": "[10]", "value": "8.15% (inactive)"}, {"measurement": "activity change % (negative = inhibition)", "setting": "[11]", "value": "-8.81% (inactive)"}, {"measurement": "Potency", "setting": "[26]", "value": "inactive"}, {"measurement": "activation", "setting": "[12]", "value": "-0.165% (inactive)"}, {"measurement": "activation", "setting": "[13]", "value": "-0.423% (inactive)"}, {"measurement": "activation", "setting": "[14]", "value": "-1.88% (inactive)"}, {"measurement": "max response", "setting": "[15]", "value": "-0.714% (inactive)"}, {"measurement": "Potency", "setting": "[16]", "value": "inactive"}, {"measurement": "max response", "setting": "[17]", "value": "-4.43% (inactive)"}, {"measurement": "max response", "setting": "[18]", "value": "-6.55% (inactive)"}, {"measurement": "Potency", "setting": "[19]", "value": "inactive"}, {"measurement": "max response", "setting": "[20]", "value": "-0.197% (inactive)"}]}]}
